RE007 growth inh = qHTS Assay for Inhibitors of the HIV-1 protein Vpr | S. pombe RE007 Vpr strain, BacTiter-Glo ATP luminescence, 24 h | Potency, µM (highest dose often 92.2 µM), for the others: top-dose activity change, negative = less growth, actives largely listed as inhibitors | 360,000 tested, 0.21% active | AID 651644, 2012; active = well fitted falling curve with a large enough effect; inconclusive = small, poorly fitted or top-dose-only effect; inactive = no such curve, though single readings can be large or run the other way; note: nearly all actives have a fitted effect of over 50% in size
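Fission yeast strain RE007, carrying one chromosomally integrated HIV-1 vpr copy, was seeded at OD 0.01 in PMG+AL medium with 23 nL pinned compound. After 24 h at 30 °C and 99% humidity, viability was read by BacTiter-Glo luminescence.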
AMA1 RON2 block = qHTS for Inhibitors of AMA1-RON; Towards Development of Antimalarial Drug Lead: Primary Screen | Plasmodium falciparum AMA1 (3D7) - RON2 peptide interaction | AlphaScreen AMA1-biotinylated RON2 peptide binding | Potency, µM (top dose mostly 58.2 µM), for inactives: top-dose activity change, negative = inhibition, hits mostly inhibitors | 360,000 tested, 0.2% active | AID 720542, 2013;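 note: 0% = vehicle wells and -100% = peptide control; nearly all actives have a fitted effect of over 45% in size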
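AMA1 (3D7) with his tag at 25 nM final met compounds first, then biotinylated RON2 peptide at 25 nM; detection used donor plus acceptor beads, 10 µg/mL apiece, read by AlphaScreen after 30 min at room temperature.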
AmpC no deterg = qHTS Inhibitors of AmpC Beta-Lactamase (assay without detergent). 330,000 tested, 0.52% active. P00811. AID 485341, 2010. Potency, µM (top dose mostly 57.1 µM), inactives show at the highest dose activity change, negative = inhibition, actives largely listed as inhibitors. AmpC nitrocefin hydrolysis, absorbance 480 nm, 0.0001% Triton;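 note: plate controls were no compound for no effect and no enzyme for full effect; nearly all actives have a fitted effect of over 20% in size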
Target sequence (P00811 whole entry, looked up): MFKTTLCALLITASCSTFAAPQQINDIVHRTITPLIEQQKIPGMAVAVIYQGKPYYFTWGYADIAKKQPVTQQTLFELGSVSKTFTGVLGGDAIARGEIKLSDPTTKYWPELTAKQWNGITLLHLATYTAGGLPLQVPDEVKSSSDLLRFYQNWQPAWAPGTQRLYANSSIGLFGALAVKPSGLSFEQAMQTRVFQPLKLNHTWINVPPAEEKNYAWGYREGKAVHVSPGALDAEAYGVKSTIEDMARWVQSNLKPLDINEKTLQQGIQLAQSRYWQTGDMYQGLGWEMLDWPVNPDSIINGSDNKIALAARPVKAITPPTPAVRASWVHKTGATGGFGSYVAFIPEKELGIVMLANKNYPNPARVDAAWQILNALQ
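AmpC (5.3 nM in the dispensed reagent) in 20 mM phosphate pH 7.0 with 0.01% (detergent screen) or 0.0001% Triton X-100 was preincubated with compounds for 15 min at room temperature. Nitrocefin was then added from an 800 uM solution, and hydrolysis was followed at 480 nm.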
AmpC detergent = qHTS Inhibitors of AmpC Beta-Lactamase (assay with detergent); Potency, µM (top dose mostly 114 µM), for inactives: at the highest dose activity change, negative = inhibition, most hits filed as inhibitors; P00811; AID 485294, 2010; 370,000 tested, 0.041% active; AmpC hydrolysis of nitrocefin, absorbance 480 nm, 0.01% Triton;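 note: 0% = no-compound wells and -100% = no-enzyme wells; nearly all actives have a fitted effect of over 25% in size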
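AmpC (5.3 nM in the dispensed reagent) in 20 mM phosphate pH 7.0 with 0.01% (detergent screen) or 0.0001% Triton X-100 was preincubated with compounds for 15 min at room temperature. Nitrocefin was then added from an 800 uM solution, and hydrolysis was followed at 480 nm.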
* marks the source's active call; other numbers are inactive results; ? = inconclusive; / = not tested or not shown; ! = repeats disagree; [ ] = remark or other dose. Compounds with a hit are over-represented: about 0.79% of the library has one in this group of screens. Unless noted, calls come from the whole dose curve; as a rule, active = well fitted curve in the direction sought with a large enough effect; inconclusive = small, poorly fitted or top-dose-only effect, or another doubt; inactive = no such curve, though single readings can be large; an effect the other way counts as inactive or inconclusive. Unless noted, % is set by controls: 0 for no effect and ±100 for the full control effect; potency is the fitted concentration of half-maximal effect.

SMILES | RE007 growth inh | AMA1 RON2 block | AmpC no deterg | AmpC detergent
C[C@H]1c2cccc(O)c2C(O)=C2C(=O)C3(O)C(O)=C(C(N)=O)C(=O)[C@@H](N(C)C)[C@@H]3[C@@H](O)[C@@H]21 (some centres not stated) | 10% | ? | -13% | ?
CN(Cc1ccccc1)c1cc2c(c3c1ccn3C)C1CCC2O1 (configuration not stated) | ? | 14µM* | / | /
Cc1cc(C(=O)Nc2c(C)n(C)n(-c3ccccc3)c2=O)c(C)o1 | 22% | 1% | 0.16µM* | 3%
CCCn1nc(C(=O)Nc2cc(S(=O)(=O)Nc3ccc(OC)cc3)ccc2O)c2ccccc2c1=O | -1% | 33% | 1.6µM* | /
CCc1cc(=O)oc2cc(C)c(CN3CCCCC3)c(O)c12 | -1% | 1% | -21% | ?
CCOc1ccc(Br)cc1CNc1ccc2c(c1)OCCO2 | -17% | 32µM* | -43% | -14%
COc1ccc(Br)cc1CNCc1c(C(=O)O)c(C)n(Cc2ccccc2C)c1C | / | / | / | 4%
O=C(OCn1ncc(Br)c(Br)c1=O)c1ccccc1Cl | 6.3µM* | -8% | -34% | -2%
Cc1[nH]c2ccccc2c1C(C#N)(C#N)C1C(=O)c2ccccc2C1=O | -19% | -28% | 14µM* | -6%
O=C(Nc1nc(-c2ccccc2)ns1)c1ccc(Cl)cc1 | / | / | / | 0%
COc1cc(/C=C/C(=O)N2C(=O)c3cccc(N)c3C2=O)cc(OC)c1OC | 7% | 0% | -17% | 1%
CCCCSCCCNC(=O)CN1C(=O)c2cccnc2Oc2ccc(Cl)cc21 | / | / | / | 5%
Cc1ccc(NC(=O)Cc2c(C(=O)O)c(C)cn2C)cc1Cl | / | / | / | 9%
CCSC1=NC2(CCCCC2)Nc2sc3c(c21)CCCC3 | 40µM* | -5% | -24% | ?
COc1ccc(-n2cnc3cc(C(=O)NC4CCCCCC4)ccc32)cc1 | / | / | / | -9%
CCOc1ccc(N(CC)C(=O)COc2cc(=O)n(C)c3ccccc23)cc1 | -4% | -8% | 25µM* | ?
CCc1ccc(NC(=O)c2cnc3scc(C)n3c2=O)cc1 | -8% | 12% | 35µM* | ?
CCN(Cc1ccccc1)c1cc2c(c3c1ccn3C)C1CCC2C1 (configuration not stated) | -27% | 20µM* | / | /
COC(=O)c1ccccc1CSc1nsc(/C=C/N(C)C)c1C#N | 11% | 0% | 28µM* | -1%
O=S(=O)(c1ccccc1Cl)N1CCCC1c1nc(-c2ccc(Cl)cc2)no1 (configuration not stated) | 22% | 13% | 0.32µM* | -3%
Cc1c(Cl)cccc1NC(=O)c1cc(-c2cccc(Cl)c2)on1 | / | / | / | 23%
CCCCOc1ccc(C(=O)NCC(c2ccc(Cl)cc2)N2CCOCC2)cc1 (configuration not stated) | / | / | / | 11%
O=C(O)c1ccc(N2CCc3ccccc32)c([N+](=O)[O-])c1 | 2% | -3% | -30% | -16%
Cc1cccc(S(=O)(=O)c2cn(Cc3ccc(F)cc3)c3cc(N4CCOCC4)c(F)cc3c2=O)c1 | / | / | / | 5%
Cc1ccc2c(c1)-c1c(cnn1CC(=O)N(Cc1ccco1)C1CCCCC1)CO2 | 1% | -21% | 50µM* | -16%
SMILES | RE007 growth inh | AMA1 RON2 block | AmpC no deterg | AmpC detergent
CCc1cc(=O)oc2cc(C)c(CN3CCCC3)c(O)c12 | 11% | 12µM* | 11µM* | ?
O=[N+]([O-])c1ccc(S(=O)Cc2ccccc2)c([N+](=O)[O-])c1 (configuration not stated) | 5.6µM* | -2% | / | /
Cc1ccc(S(=O)(=O)NC(=O)Nc2nnc(C)s2)cc1 | -2% | -8% | 0.4µM* | 2%
C=C1c2cccc(O)c2C(O)=C2C(=O)[C@]3(O)C(O)=C(C(N)=O)C(=O)[C@@H](N(C)C)[C@@H]3[C@@H](O)[C@H]12 | -5% | 3.2µM* | -32% | ?
COc1ccc(C(c2c(C)[nH]n(C(N)=S)c2=O)C(C#N)C#N)cc1 (configuration not stated) | -18% | -22% | -18% | 1%
O=C(OCC(=O)N1CCCC1=O)c1cc(Cl)ccc1O | 16µM* | 16% | -12% | -18%
CCOC(=O)C1CCN(C2=C(NS(=O)(=O)c3ccc(Br)cc3)C(=O)c3ccccc3C2=O)CC1 | -19% | 13µM* | -13% | 0%
O=c1c2ccccc2nc(/C=C/c2cccnc2)n1CCc1ccccc1 | -22% | -6% | 38% | 6%
COc1ccc2cc(-c3ccccc3)ncc2c1 | -10% | 8% | -4% | -9%
CC(=O)c1ccc(NC(=O)COCc2cc(-c3ccc(F)cc3)on2)cc1 | / | / | / | 0%
Cc1cc(C)c2c(n1)nn1c(C)c(CCC(=O)NCc3ccccc3Cl)c(C)nc21 | / | / | / | 1%
Cc1[nH]n(-c2ccccc2)c(=O)c1C(C[N+](=O)[O-])c1ccccc1Cl (configuration not stated) | 32µM* | -21% | -39% | -10%
Cc1cccc(N2C(=O)NC(=O)/C(=C\c3cc(C)n(-c4sc5c(c4C#N)CCCC5)c3C)C2=O)c1C | 8% | 0% | 32µM* | -7%
Cc1ccc(Cl)cc1N1CCN(C(=O)Cn2cnc3nc4c(cc3c2=O)CCCC4)CC1 | / | / | / | 0%
N=C1SCC(=O)N1c1ncc(Cc2cccc(Cl)c2)s1 | 18µM* | 120% | -17% | -4%
Cc1ccccc1-c1noc(-c2ccc(NCc3cccnc3)c([N+](=O)[O-])c2)n1 | / | / | / | -1%
COc1ccc(CCNC(=O)NCCc2c[nH]c3ccccc23)cc1OC | 6% | 1% | -5% | 7%
CCCCCCCCOC(=O)C1=C(C)Nc2nnnn2C1c1cccs1 (configuration not stated) | 32µM* | -2% | 1% | ?
CN(Cc1ccccc1)C(=O)c1ccc2c(c1)N(Cc1ccc(Cl)cc1)C(=O)c1ccccc1S2=O (configuration not stated) | / | / | / | 0%
NC(=O)[C@@H]1CCCNc2c(I)cc([N+](=O)[O-])cc2C(=O)N[C@@H](CO)C(=O)N[C@@H](Cc2ccc(O)cc2)C(=O)N1 | 22% | -1% | -23% | -6%
N#CC(c1ccc(Cl)cc1)N1CCOCC1 (configuration not stated) | -7% | 1% | -9% | -7%
